PABP FP inh – PABP-poly(A) binding inhibition; PABP-poly(A) RNA binding, fluorescence polarization; calls only at 35 µM; 1% of 290,000 active; AID 2014;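 note: calls also rest on retests at 20 µM and on dose response follow-up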
eIF4H inh – inhibitors of RNA binding by human eIF4H | eIF4H fluorescence polarization binding assay | Q15056 | inhibition, % at 35 µM | 0.94% of 290,000 active;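 note: calls also rest on retests at 20 µM and on dose response follow-up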
MLLE-PAM2 inh – inhibitors of microRNA-mediated deadenylation, human PABP1 MLLE binding; P11940; GST-MLLE / FITC-PAM2 fluorescence polarization; 0.36% of 360,000 active; AID 588489; inhibition, % at 20 µM; in the data active = inhibition above about 35%, passing the limit was not always enough;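 note: plate controls were DMSO wells with GST-MLLE for no effect and wells lacking GST-MLLE protein for full effect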
PERK inhibitor – human PERK inhibition, primary cell-based screen | CHO PERK-DD fusion, SEAP luminescence translation reporter | inhibition, % at 5.6 µM | Q9NZJ5 | AID 1416 | 0.17% of 220,000 active;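 active = inhibition above the mean inhibition of all tested compounds plus 3 SD, set separately per screening campaign, cut at about 2.9% in these data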;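 note: PERK kinase domain activated by AP20187 dimerizer at 100 nM; 0% = DMSO with dimerizer and 100% = rapamycin at 8.4 µM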
eIF4E-4G inh – eIF4E/eIF4G interaction inhibition in translation initiation; 0.37% of 220,000 active; inhibition, % at 21.7 µM; TR-FRET eIF4E-eIF4GI(517-606) binding, 2 h; P63073+Q04637;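 active = inhibition above about 30%, limit read from the data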;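 note: 0% = full FRET control wells and 100% = background wells lacking eIF4GI fragment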
Numbers without * were called inactive; [ ] = another dose, or the depositor's remark. Rows were chosen to be rich in hits. Some 1.6% of all compounds tested hit in one or more screens of this group. Unless noted, the rule behind the calls is not given here.

For CC(CS(=O)(=O)c1cccc2cccnc12)N1CCCCC1 (centres undefined) the results were PABP FP inh active, eIF4H inh 53*, MLLE-PAM2 inh 31, PERK inhibitor 1 and eIF4E-4G inh 4.
Screening O=c1[nH]c2cc3c(cc2cc1CN(Cc1nnnn1CC1CCCO1)C1CCCC1)OCO3 (centres undefined) returned PABP FP inh active, eIF4H inh 76, MLLE-PAM2 inh 64*, PERK inhibitor 1 and eIF4E-4G inh 2.
CC1CCN(S(=O)(=O)c2nnc(NC(=O)c3cccc(Cl)c3)s2)CC1 was read as PABP FP inh inactive, eIF4H inh -2 and MLLE-PAM2 inh -67.
For N#C/C(=C(/O)CSc1ncn[nH]1)c1nc2ccccc2[nH]1 the results were PABP FP inh active, eIF4H inh 64, MLLE-PAM2 inh -14, PERK inhibitor 0 and eIF4E-4G inh 9.
O=C(C(=O)N1CCN(c2ccccc2F)CC1)c1cn(CC(=O)N2CCCC2)c2ccccc12 was read as MLLE-PAM2 inh -9.
For COc1ccc2nc(-c3ccco3)c(-c3ccco3)nc2c1 the results were PABP FP inh active, eIF4H inh 98*, MLLE-PAM2 inh 40*, PERK inhibitor 1 and eIF4E-4G inh 27.
`ClC1(CNc2ccccc2)CCN(Cc2ccccc2)CC1` gave MLLE-PAM2 inh -3.
For Cc1cc(NS(=O)(=O)c2ccc(NC(=O)c3cc4c(=O)n5ccccc5nc4s3)cc2)nc(C)n1 the results were PABP FP inh active, eIF4H inh 72, MLLE-PAM2 inh -4, PERK inhibitor 0 and eIF4E-4G inh 8.
C=CCN1C(=O)C2(NNc3ccccc3O2)c2ccccc21 (centres undefined) was read as PABP FP inh active, eIF4H inh 101*, MLLE-PAM2 inh -94, PERK inhibitor 0 and eIF4E-4G inh -10.
Screening CCCCCCN1C[C@H](n2cc(-c3ccc(F)cc3)nn2)[C@@H](O)C[C@@H]1c1ccc(C)cc1 returned MLLE-PAM2 inh -9.
CCCC[n+]1c2ccccc2cc2ccccc21 was read as PABP FP inh active, eIF4H inh 14 and MLLE-PAM2 inh -83.
`Cc1ccc(N=Cc2nc(-c3ccc(C)cc3)oc2O)cc1` gave PABP FP inh inactive, eIF4H inh 2, MLLE-PAM2 inh -12, PERK inhibitor 1 and eIF4E-4G inh 66*.
`CC1(C)Nc2ccc(O)cc2-c2c1ssc2=S` gave PABP FP inh active, eIF4H inh 80, MLLE-PAM2 inh 17, PERK inhibitor 0 and eIF4E-4G inh 0.
`CCN(CC)c1ccc(/C=N/NC(=O)c2cccc(S(=O)(=O)Nc3ccccc3OC)c2)cc1` gave PABP FP inh inactive, eIF4H inh 52*, MLLE-PAM2 inh 4, PERK inhibitor 0 and eIF4E-4G inh 0.
For C=CCOc1ccccc1C1C2=C(CC(C)(C)CC2=O)Nc2c1c(=O)n(C)c(=O)n2C (centres undefined) the results were PABP FP inh inactive, eIF4H inh 2, MLLE-PAM2 inh -7, PERK inhibitor 2 and eIF4E-4G inh -2.
`CCN1CCCc2cc(CN(CCN3CCOCC3)C(=S)Nc3cccc(OC)c3)ccc21` gave PABP FP inh inactive, eIF4H inh 5, MLLE-PAM2 inh -28, PERK inhibitor -1 and eIF4E-4G inh 0.
`Cc1cc(N2CCOCC2)n2nc(C)c(-c3ccccc3)c2n1` gave PABP FP inh inactive, eIF4H inh -8, MLLE-PAM2 inh 7, PERK inhibitor 0 and eIF4E-4G inh 89*.
`CCNc1nc(SCC(N)=O)nc2sc3c(c12)CCN(C)C3` gave PABP FP inh active, eIF4H inh 98 and MLLE-PAM2 inh 37.
For N/C(=N\OC(=O)CSc1ccccc1)c1ccc([N+](=O)[O-])cc1 the results were PABP FP inh inactive, eIF4H inh 3, MLLE-PAM2 inh 41*, PERK inhibitor 0 and eIF4E-4G inh -1.
COc1cc(C(=O)NNC(=O)C2CC=CCC2C(=O)O)cc(OC)c1OC (centres undefined) was read as PABP FP inh inactive, eIF4H inh -7, MLLE-PAM2 inh 12, PERK inhibitor 1 and eIF4E-4G inh 30*[fluorescence artefact?].
Screening COc1ccc(CNC(=O)CSc2nc(-c3ccccc3)cc(-c3cccs3)c2C#N)cc1 returned PABP FP inh inactive, eIF4H inh 0, MLLE-PAM2 inh 16, PERK inhibitor 0 and eIF4E-4G inh -7.
`Fc1ccccc1-c1nc2nc3ccccc3nc2n1CC1CCCO1` (centres undefined) gave PABP FP inh inactive, eIF4H inh -2, MLLE-PAM2 inh -8, PERK inhibitor -1 and eIF4E-4G inh -1.
CCCCCn1c(=O)c(C(=O)c2ccccc2)nc2ccccc21 was read as PABP FP inh active, eIF4H inh -14, MLLE-PAM2 inh -6, PERK inhibitor 1 and eIF4E-4G inh 2.
For CCc1noc(C)c1C(=O)OCC(=O)NC(=O)c1ccccc1 the results were PABP FP inh inactive, eIF4H inh 2 and MLLE-PAM2 inh 5.
`CCCNC(=O)CSC1=N/C(=C/c2ccc(F)cc2)C(=O)N1CC` gave PABP FP inh inactive, eIF4H inh 4, MLLE-PAM2 inh 31, PERK inhibitor 1 and eIF4E-4G inh 26.
For O=C(O)c1oc2ccc(Br)cc2c1-n1cccc1 the results were PABP FP inh active, eIF4H inh 81*, MLLE-PAM2 inh 4 and PERK inhibitor 3.
`Cc1cc(C)c(O)c(NC(=S)NC(=O)Cc2ccccc2)c1` gave PABP FP inh inactive, eIF4H inh -7 and MLLE-PAM2 inh 42*.
`CCN1C(=O)[C@H]2[C@@H](c3ccc(OC)cc3)N[C@]3(CCCN(Cc4ccc(F)cc4)C3=O)[C@H]2C1=O` gave MLLE-PAM2 inh 8.
Screening C=CCn1c(C)cc(-c2csc(N)n2)c1C returned PABP FP inh inconclusive, eIF4H inh inconclusive, MLLE-PAM2 inh 28, PERK inhibitor -1 and eIF4E-4G inh 7.
`CCN(C(=O)COC(=O)c1cc(S(=O)(=O)N(C)C)ccc1Cl)C1CCS(=O)(=O)C1` (centres undefined) gave MLLE-PAM2 inh -2.
`CCC(C(=O)Nc1ccccc1N1CCCC1)c1ccccc1` (centres undefined) gave PABP FP inh inactive, eIF4H inh -12 and MLLE-PAM2 inh 5.
For O=C1N2CCCc3cccc(c32)C12Nc1ccccc1S2 (centres undefined) the results were PABP FP inh inactive, eIF4H inh 1, MLLE-PAM2 inh 20, PERK inhibitor -1 and eIF4E-4G inh 1.
For CC1(C(=O)NCc2cccc(Cl)c2)Cc2c(-c3ccc4c(c3)OCO4)ccnc2O1 (centres undefined) the results were MLLE-PAM2 inh -6.
Screening CCCOc1ccc(C(=O)NNC(=S)NC(=O)c2cc(-c3ccc(Cl)cc3)nc3ccccc23)cc1 returned PABP FP inh inactive, eIF4H inh 12, MLLE-PAM2 inh 39*, PERK inhibitor 1 and eIF4E-4G inh -2.

Compound activity from PubChem BioAssay.
